# Experimental data taken from PubChem BioAssay (Tox21).
# A number with no mark means an inactive call. Inconclusive results are not listed. A call without a number means that no potency is given here. Activity calls are given as the source filed them. Unless noted, the call rests on the fitted dose curve; in most records, active means well fitted curve in the direction sought with a large enough effect in the repeat runs; inconclusive means weak or mixed curves; inactive means no such curve, though single readings can be large; an effect the other way counts as inactive or inconclusive.
# Tests used:
# [1] = qHTS assay to identify small molecule antagonists of the glucocorticoid receptor (GR) signaling pathway - cell viability counter screen (AID 720693); further: nearly all actives have a fitted effect of over 55% in size
# [2] = qHTS assay for identifying genotoxic compounds that show differential cytotoxicity against isogenic chicken DT40 cell lines with known DNA damage response pathways - wild type cell line (AID 743012); further: nearly all actives have a fitted effect of over 60% in size; further: potency means the concentration at half of the fitted maximal effect
# Outline: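 Luminescent ATP viability signal (CellTiter-Glo, 30 min RT) recorded after wild type DT40 cells were incubated with compounds for 40 h at 37 C/5% CO2.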
# [3] = qHTS assay for identifying genotoxic compounds that show differential cytotoxicity against isogenic chicken DT40 cell lines with known DNA damage response pathways - Rev3 mutant cell line (AID 743014); further: nearly all actives have a fitted effect of over 55% in size; further: potency means the concentration at half of the fitted maximal effect
# [4] = qHTS assay for identifying genotoxic compounds that show differential cytotoxicity against isogenic chicken DT40 cell lines with known DNA damage response pathways - Rad54/Ku70 mutant cell line (AID 743015); further: nearly all actives have a fitted effect of over 60% in size; further: potency means the concentration at half of the fitted maximal effect
# [5] = qHTS assay to identify small molecule antagonists of the androgen receptor (AR) signaling pathway - cell viability counter screen (AID 743033; further: nearly all actives have a fitted effect of over 45% in size)
# [6] = qHTS assay to identify small molecule antagonists of the androgen receptor (AR) signaling pathway using the MDA cell line - cell viability counter screen (AID 743041; further: nearly all actives have a fitted effect of over 45% in size)
# Outline: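 Viability read by CellTiter-Fluor fluorescence in the same wells as the antagonist screen, added after 15.5 h of a 16 h, 37C exposure. Human breast carcinoma MDA-kb2 AR-luc cells, compounds co-dosed with agonist R1881.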
# [7] = qHTS assay to identify small molecule antagonists of the thyroid receptor (TR) signaling pathway - cell viability counter screen (AID 743064); further: nearly all actives have a fitted effect of over 50% in size
# Outline: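 Rat GH3 pituitary tumor cells stably expressing two TR response elements driving luciferase were plated, rested 4 h, then dosed with library compounds and T3 (1 nM final). After 23.5 h at 37 °C, CellTiter-Fluor was added for 30 min and fluorescence recorded.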
# [8] = qHTS assay to identify small molecule antagonists of the thyroid receptor (TR) signaling pathway (AID 743065); further: nearly all actives have a fitted effect of over 55% in size
# Outline: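 Antagonism measured as loss of luciferase signal in GH3 cells stably carrying a TRE-luciferase reporter, co-treated with compound and T3 (1 nM final) for 23.5 h at 37 C. Viability was read in the same well by CellTiter-Fluor.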
# [9] = system: thyroid hormone receptor (rat, GH3 cells); assay: qHTS assay to identify small molecule agonists of the thyroid receptor (TR) signaling pathway (AID 743066; calls by dose curve)
# [10] = target: Estrogen receptor (Homo sapiens) (UniProt P03372); assay: qHTS assay to identify small molecule antagonists of the estrogen receptor alpha (ER-alpha) signaling pathway (AID 743069; active means well fitted curve in the direction sought with a large enough effect in the signal ratio in the repeat runs, not every such curve was filed as active; the % refers to the signal ratio)
# Estrogen receptor (Homo sapiens), sequence (P03372 whole entry, looked up): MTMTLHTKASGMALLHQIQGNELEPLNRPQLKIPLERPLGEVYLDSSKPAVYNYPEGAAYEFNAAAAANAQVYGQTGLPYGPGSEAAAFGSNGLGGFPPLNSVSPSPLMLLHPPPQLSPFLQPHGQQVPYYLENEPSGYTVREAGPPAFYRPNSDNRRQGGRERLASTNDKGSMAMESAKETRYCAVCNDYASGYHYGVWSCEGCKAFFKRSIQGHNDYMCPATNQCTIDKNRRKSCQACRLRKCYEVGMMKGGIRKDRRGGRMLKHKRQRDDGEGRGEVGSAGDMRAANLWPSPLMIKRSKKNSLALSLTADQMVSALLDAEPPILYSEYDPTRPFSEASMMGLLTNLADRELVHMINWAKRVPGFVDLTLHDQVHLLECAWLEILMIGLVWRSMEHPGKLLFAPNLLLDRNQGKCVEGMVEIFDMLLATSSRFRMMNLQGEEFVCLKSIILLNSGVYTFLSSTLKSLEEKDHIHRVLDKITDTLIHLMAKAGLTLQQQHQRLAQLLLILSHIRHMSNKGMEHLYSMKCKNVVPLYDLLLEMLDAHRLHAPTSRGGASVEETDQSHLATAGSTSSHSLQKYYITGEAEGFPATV
# Outline: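 Antagonist mode: compounds in DMSO were co-added with 17beta-estradiol to ER-alpha-bla HEK293 cells (2% charcoal-stripped serum) and left 18 h at 37C. Reporter inhibition was measured as FRET fluorescence after 2 h LiveBLAzer substrate at room temperature.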
# [11] = qHTS assay to identify small molecule antagonists of the estrogen receptor alpha (ER-alpha) signaling pathway - cell viability counter screen (AID 743074; calls by dose curve;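 further: HEK293 cells carrying ER-alpha-UAS-bla reporter stimulated with 17beta-estradiol; nearly all actives have a fitted effect of over 45% in size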)
# [12] = target: Estrogen receptor (Homo sapiens) (UniProt P03372); assay: qHTS assay to identify small molecule agonists of the estrogen receptor alpha (ER-alpha) signaling pathway (AID 743075; calls by dose curve;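 further: HEK293 GripTite cells with ER-alpha and UAS-driven beta-lactamase reporter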)
# [13] = target: Estrogen receptor (Homo sapiens) (UniProt P03372); assay: qHTS assay to identify small molecule agonists of the estrogen receptor alpha (ER-alpha) signaling pathway using the BG1 cell line (AID 743079); settings: BG1Luc4E2 cells, ERE-luciferase agonist, 22 h; further: nearly all actives have a fitted effect of over 20% in size
# [14] = qHTS assay to identify small molecule antagonists of the estrogen receptor alpha (ER-alpha) signaling pathway using the BG1 cell line (AID 743080; calls by dose curve;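 further: BG1 cells stimulated with 17beta-estradiol alongside compound; nearly all actives have a fitted effect of over 25% in size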; further: potency means the concentration at half of the fitted maximal effect)
# Outline: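 BG1Luc4E2, endogenous ER-alpha, 4xERE-luc; 5 d charcoal-stripped FBS, phenol red free; 24 h plating; cpd + 17beta-estradiol 21.5 h, 37 C/5% CO2; CellTiter-Fluor viability 30 min, then ONE-Glo luciferase 30 min RT.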
# [15] = qHTS assay to identify small molecule antagonists of the estrogen receptor alpha (ER-alpha) signaling pathway using the BG1 cell line - cell viability counter screen (AID 743081);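 further: compound given together with 17beta-estradiol as the ER stimulus; nearly all actives have a fitted effect of over 45% in size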
# Aromatase (Homo sapiens) = Aromatase (Homo sapiens) (UniProt P11511); assay: qHTS assay to identify aromatase inhibitors (AID 743083); further: nearly all actives have a fitted effect of over 55% in size
# Aromatase (Homo sapiens), sequence (P11511 whole entry, looked up): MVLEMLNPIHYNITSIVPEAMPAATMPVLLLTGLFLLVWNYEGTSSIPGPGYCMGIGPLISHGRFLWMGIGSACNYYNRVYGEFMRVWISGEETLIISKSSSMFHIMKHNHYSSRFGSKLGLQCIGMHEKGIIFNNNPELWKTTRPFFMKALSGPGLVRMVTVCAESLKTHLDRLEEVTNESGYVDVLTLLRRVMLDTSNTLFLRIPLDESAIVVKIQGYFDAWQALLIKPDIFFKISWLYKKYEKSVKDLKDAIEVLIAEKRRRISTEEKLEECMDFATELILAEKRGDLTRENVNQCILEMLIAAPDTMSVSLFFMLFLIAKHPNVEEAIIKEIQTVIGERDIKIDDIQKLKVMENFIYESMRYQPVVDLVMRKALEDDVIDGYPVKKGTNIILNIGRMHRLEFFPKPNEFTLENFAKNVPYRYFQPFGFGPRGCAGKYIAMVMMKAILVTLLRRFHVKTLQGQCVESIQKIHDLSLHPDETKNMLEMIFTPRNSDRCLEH
# [16] = qHTS assay to identify aromatase inhibitors - cell viability counter screen (AID 743084)
# [17] = target: Androgen receptor (Homo sapiens) (UniProt P10275); assay: qHTS assay to identify small molecule antagonists of the androgen receptor (AR) signaling pathway (AID 743035; active means well fitted inhibition curve with a large enough effect in the signal ratio in the repeat runs, not every such curve was filed as active; the % refers to the signal ratio)
# Androgen receptor (Homo sapiens), sequence (P10275 whole entry, looked up): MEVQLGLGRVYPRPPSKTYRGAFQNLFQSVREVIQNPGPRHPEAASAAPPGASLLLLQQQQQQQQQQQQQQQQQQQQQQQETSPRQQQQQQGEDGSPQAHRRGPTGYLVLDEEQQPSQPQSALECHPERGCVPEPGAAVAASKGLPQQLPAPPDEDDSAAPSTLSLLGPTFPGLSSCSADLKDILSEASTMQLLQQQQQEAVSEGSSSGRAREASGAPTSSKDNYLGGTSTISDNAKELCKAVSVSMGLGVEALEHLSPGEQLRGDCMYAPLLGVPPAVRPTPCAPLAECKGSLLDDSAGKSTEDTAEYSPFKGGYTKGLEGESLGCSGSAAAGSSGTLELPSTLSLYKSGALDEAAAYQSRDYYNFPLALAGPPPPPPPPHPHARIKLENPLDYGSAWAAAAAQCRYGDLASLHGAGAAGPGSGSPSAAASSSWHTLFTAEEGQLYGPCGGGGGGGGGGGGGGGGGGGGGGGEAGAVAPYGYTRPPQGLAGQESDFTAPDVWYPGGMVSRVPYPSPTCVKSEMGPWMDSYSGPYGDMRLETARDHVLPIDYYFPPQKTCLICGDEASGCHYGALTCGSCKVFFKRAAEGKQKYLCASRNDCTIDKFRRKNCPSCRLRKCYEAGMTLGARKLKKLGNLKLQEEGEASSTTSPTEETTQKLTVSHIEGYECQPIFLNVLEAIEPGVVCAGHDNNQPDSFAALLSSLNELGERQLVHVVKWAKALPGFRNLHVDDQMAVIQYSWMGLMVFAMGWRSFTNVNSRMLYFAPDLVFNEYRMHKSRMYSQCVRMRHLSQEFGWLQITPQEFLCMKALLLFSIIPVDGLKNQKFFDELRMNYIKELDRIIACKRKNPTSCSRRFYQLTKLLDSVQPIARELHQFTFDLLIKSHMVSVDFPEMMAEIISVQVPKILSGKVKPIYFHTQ
# Outline: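 Quantitative HTS of the Tox21 10K library used HEK293 AR-UAS-bla cells stimulated with R1881 alongside compound for 16 h at 37C, followed by beta-lactamase FRET detection (LiveBLAzer B/G, 2 h, RT).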
# [18] = target: Androgen receptor (Homo sapiens) (UniProt P10275); assay: qHTS assay to identify small molecule agonists of the androgen receptor (AR) signaling pathway (AID 743036; active means well fitted activation curve with a large enough effect in the signal ratio in the repeat runs, with a control signal flat, not every such curve was filed as active; the % refers to the signal ratio)
# Outline: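 Quantitative HTS of the Tox21 10K library in HEK293 cells bearing a stably integrated UAS-controlled beta-lactamase reporter. Compound exposure lasted 16 h at 37C. Reporter activity was detected by FRET substrate fluorescence after 2 h at room temperature.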
# [19] = target: Androgen receptor (Homo sapiens) (UniProt P10275); assay: qHTS assay to identify small molecule agonists of the androgen receptor (AR) signaling pathway using the MDA cell line (AID 743040; further: nearly all actives have a fitted effect of over 20% in size)
# Outline: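 Luciferase agonist assay: 16 h compound exposure at 37C without CO2 in MDA-kb2 AR-luc cells, whose MMTV promoter responds to both AR and GR. Luminescence measured after 30 min room-temperature incubation with ONE-Glo.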
compound,measurement,setting,value
O=CCCl,Potency,[1],inactive
same,Potency,[2],19.3 µM (active)
same,Potency,[3],0.217 µM (active)
same,Potency,[4],27.3 µM (active)
same,Potency,[5],inactive
same,Potency,[6],inactive
same,Potency,[7],inactive
same,Potency,[8],inactive
same,Potency,[9],inactive
same,Potency,[10],inactive
same,Potency,[11],inactive
same,Potency,[12],inactive
same,activation,[13]; at 70.3 µM (top of the series),14.1%
same,Potency,[14],inactive
same,Potency,[15],inactive
same,Potency,Aromatase (Homo sapiens),inactive
same,Potency,[16],inactive
Clc1cc2c(cc1Cl)Oc1cc(Cl)c(Cl)cc1O2,"viability change, negative = cytotoxic",[1],-0.875% [at 0.284 µM]
same,"activity change, negative = cytotoxicity",[2],0.129% [at 0.343 µM]
same,"activity, negative = cytotoxicity",[3],4.17% [at 0.343 µM]
same,"activity change, negative = cytotoxicity",[4],7.26% [at 0.345 µM]
same,"activity change, negative = cytotoxicity",[5],-3.41% [at 0.284 µM]
same,"activity change, negative = inhibition",[17],-2.78% [at 0.284 µM]
same,activation,[18],-3.9% [at 0.28 µM]
same,activity change,[19],5.01% [at 0.341 µM]
same,"activity change, negative = cytotoxic",[7],5.73% [at 0.341 µM]
same,"activity, negative = inhibition",[8],0.19% [at 0.341 µM]
same,activation,[9],-1.12% [at 0.329 µM]
same,"activity, negative = inhibition",[10],-7.88% [at 0.274 µM]
same,"activity, negative = cytotoxicity",[11],14.4% [at 0.274 µM]
same,activation,[12],-4.62% [at 0.274 µM]
same,activation,[13]; at 0.341 µM (top of the series),-0.247%
same,Potency,[14],0.0007 µM (active)
same,"activity change, negative = cytotoxicity",[15],-0.0382% [at 0.341 µM]
same,"activity change, negative = cytotoxicity",[16],1.38% [at 0.342 µM]
CNC(=O)Oc1ccccc1C(C)C,Potency,[1],inactive
same,Potency,[2],inactive
same,Potency,[3],inactive
same,Potency,[4],inactive
same,Potency,[5],inactive
same,Potency,[17],inactive
same,outcome,[18],inactive
same,outcome,[19],inactive
same,Potency,[6],inactive
same,Potency,[7],inactive
same,Potency,[8],inactive
same,Potency,[9],inactive
same,Potency,[10],inactive
same,Potency,[11],inactive
same,Potency,[12],inactive
same,activation,[13]; at 70.3 µM (top of the series),-4.06%
same,Potency,[14],inactive
same,Potency,[15],inactive
same,Potency,Aromatase (Homo sapiens),inactive
same,Potency,[16],inactive
NNC(N)=O,Potency,[1],inactive
same,Potency,[2],inactive
same,Potency,[3],inactive
same,Potency,[4],inactive
same,Potency,[5],inactive
same,Potency,[6],inactive
same,Potency,[7],inactive
same,Potency,[8],inactive
same,Potency,[9],inactive
same,Potency,[10],inactive
same,Potency,[11],inactive
same,Potency,[12],inactive
same,activation,[13]; at 95 µM (top of the series),-3.44%
same,Potency,[14],inactive
same,Potency,[15],inactive
same,Potency,Aromatase (Homo sapiens),inactive
same,Potency,[16],inactive
O=P(O)(O)CN(CP(=O)(O)O)CP(=O)(O)O,Potency,[1],inactive
same,Potency,[2],inactive
same,Potency,[3],inactive
same,Potency,[4],inactive
same,Potency,[5],inactive
same,Potency,[6],inactive
same,Potency,[7],inactive
same,Potency,[8],inactive
same,Potency,[9],inactive
same,Potency,[11],inactive
same,Potency,[12],inactive
same,activation,[13]; at 32.5 µM (top of the series),11.2%
same,Potency,[14],inactive
same,Potency,[15],inactive
same,Potency,Aromatase (Homo sapiens),inactive
same,Potency,[16],inactive
C[C@H](N)C(=O)c1ccccc1,Potency,[1],inactive
same,Potency,[2],inactive
same,Potency,[3],inactive
same,Potency,[4],inactive
same,Potency,[5],inactive
same,Potency,[17],inactive
same,outcome,[18],inactive
same,outcome,[19],inactive
same,Potency,[7],inactive
same,Potency,[8],inactive
same,Potency,[9],inactive
same,Potency,[10],inactive
same,Potency,[11],inactive
same,Potency,[12],inactive
same,activation,[13]; at 70.3 µM (top of the series),-5.09%
same,activation,[13]; at 95 µM (top of the series),4.39%
same,Potency,[14],inactive
same,Potency,[15],inactive
same,Potency,Aromatase (Homo sapiens),inactive
same,Potency,[16],inactive
CC(=O)CN(CC(C)=O)N=O,Potency,[1],inactive
same,Potency,[2],inactive
same,Potency,[3],inactive
same,Potency,[4],inactive
same,Potency,[5],inactive
same,Potency,[6],inactive
same,Potency,[7],inactive
same,Potency,[8],inactive
same,Potency,[9],inactive
same,Potency,[10],inactive
same,Potency,[11],inactive
same,Potency,[12],inactive
same,activation,[13]; at 70.3 µM (top of the series),-5.98%
same,Potency,[14],inactive
same,Potency,[15],inactive
same,Potency,Aromatase (Homo sapiens),inactive
same,Potency,[16],inactive
